# Assay results reported in PubChem BioAssay (EPA / NIEHS).
# The source made the active and inactive calls. How the source made its calls: active means hit-call score of the fitted dose curve at least 0.9, where 1 is the maximum; inactive means score below 0.9.
# How the values were obtained:
# [1] = target: Transcription factor E2F1 (Homo sapiens) (UniProt Q01094); assay: ATG_E2F_CIS: Attagene CIS-FACTORIAL HepG2 Assay for human E2F Transcription Factor 1 (AID 2282935); settings: HepG2 Attagene cis-reporter, E2F reporter RNA transcripts; actives raise or lower the signal
# How it was run: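 Endogenous E2F1 activity read through cis-promoter reporter units transfected into HepG2. After 24 h compound treatment, reporter mRNA measured by RT-PCR, HpaI digestion and capillary electrophoresis. Bidirectional fit versus DMSO.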
# [2] = ATG_E_Box_CIS: Attagene CIS-FACTORIAL HepG2 Assay for human Enhancer Box (E-box) (AID 2282936); settings: HepG2 E-box cis-reporter transcription, actives raise or lower the signal
# How it was run: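 HepG2 cells transiently transfected with multiplexed cis-element reporter units, dosed 24 h; reporter mRNA quantified by RT-PCR, 6-FAM labelling, HpaI digestion and capillary electrophoresis. E-box (USF1) signal fitted bidirectionally vs DMSO.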
# [3] = ATG_M_61_CIS: Attagene CIS-FACTORIAL HepG2 Assay for M61 Transcription Factor (Internal Marker) (AID 2282937); settings: HepG2 Attagene CIS-FACTORIAL M61 internal marker reporter; actives raise or lower the signal
# How it was run: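 Using transiently transfected HepG2 liver cells, reporter transcript levels were assessed 24 h post-dosing by RT-PCR and capillary electrophoresis. Changes in either direction were fitted relative to DMSO controls.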
# [4] = ATG_EGR_CIS: Attagene CIS-FACTORIAL HepG2 Assay for human Early Growth Response 1 (EGR1) (AID 2282938); settings: HepG2 Attagene CIS-FACTORIAL EGR reporter mRNA; actives raise or lower the signal
# How it was run: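 Fluorescent capillary-electrophoresis signal of reporter cDNA fragments serves as read-out. HepG2 cells bear transiently transfected cis-promoter reporter units and are exposed 24 h; gain- or loss-of-signal is fitted against DMSO.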
# [5] = ATG_M_19_CIS: Attagene CIS-FACTORIAL HepG2 Assay for M19 Transcription Factor (Internal Marker) (AID 2282939); settings: HepG2 Attagene CIS-FACTORIAL M19 internal marker reporter; actives raise or lower the signal
# How it was run: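 Readout: fluorescent reporter-transcript fragments by capillary electrophoresis after RT-PCR. Human HepG2 liver cells carried transfected MRTU constructs reporting endogenous transcription-factor activity; exposure 24 h. Gain or loss of signal fitted relative to DMSO.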
# [6] = ATG_ERE_CIS: Attagene CIS-FACTORIAL HepG2 Assay for Estrogen Response Element (ERE) (AID 2282940); settings: HepG2 ERE cis-reporter, Attagene RNA transcript; actives raise or lower the signal
# How it was run: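 Readout: reporter mRNA induction by RT-PCR, FAM-labelled primer extension, HpaI digestion and capillary electrophoresis, 24 h after dosing transfected HepG2 cells. Endogenous transcription factors act on cis-element-regulated reporters. Gain or loss fitted against DMSO.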
# [7] = ATG_Ets_CIS: Attagene CIS-FACTORIAL HepG2 Assay for human Erythroblast Transformation Specific (ETS) (AID 2282941); settings: HepG2 ETS cis-reporter transcription, actives raise or lower the signal
# How it was run: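 Steps: transfect HepG2 with multiple reporter units; treat compound 24 h; isolate RNA, DNase-treat, reverse-transcribe; PCR-amplify, label with 6-FAM, digest with HpaI; separate by capillary electrophoresis. Activity fitted both directions versus DMSO.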
# [8] = target: Hepatocyte nuclear factor 3-beta (Homo sapiens) (UniProt Q9Y261); assay: ATG_FoxA2_CIS: Attagene CIS-FACTORIAL HepG2 Assay for human Forkhead box A2 (FOXA2) (AID 2282942); settings: HepG2 cis-reporter transcription factor activity, 24 h; actives raise or lower the signal
# How it was run: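 Fluorescence signal of reporter cDNA fragments, separated by capillary electrophoresis, reflects endogenous transcription factor activity in transfected HepG2 after 24 h. Both increases and decreases fitted against DMSO.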
# [9] = ATG_FoxO_CIS: Attagene CIS-FACTORIAL HepG2 Assay for human Forkhead box O (FoxO) (AID 2282943); settings: HepG2 Attagene cis-reporter, FoxO element, mRNA; actives raise or lower the signal
# How it was run: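 Transfected HepG2 reporter cells exposed to test chemical for 24 h; reporter RNA measured by reverse transcription, PCR and fluorescent capillary electrophoresis; curves fitted for increases and decreases against DMSO.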
# [10] = ATG_GLI_CIS: Attagene CIS-FACTORIAL HepG2 Assay for human Zinc Finger Protein GLI1 (AID 2282945); settings: HepG2, Attagene cis-factorial reporter mRNA, GLI element; actives raise or lower the signal
# How it was run: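 Transiently transfected HepG2 cells report endogenous transcription factor activity via cis-element-driven reporter units. After 24 h compound exposure, reporter mRNA was measured by RT-PCR with capillary electrophoresis; bidirectional fitting against DMSO baseline.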
# [11] = ATG_GRE_CIS: Attagene CIS-FACTORIAL HepG2 Assay for human Glucocorticoid Response Elements (GRE) (AID 2282947); settings: HepG2 GRE cis-reporter, Attagene multiplex mRNA; actives raise or lower the signal
# How it was run: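 Transiently transfected HepG2 cells carrying GRE cis-reporter units (endogenous TF activity) dosed 24 h; reporter mRNA quantified by RT-PCR, 6-FAM labelling, HpaI digestion and capillary electrophoresis. Bidirectional fit versus DMSO baseline.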
# [12] = ATG_ISRE_CIS: Attagene CIS-FACTORIAL HepG2 Assay for human Interferon Regulatory Factor 1 (IRF1) binding to an Interferon-Stimulated Response Element (ISRE) (AID 2282948); settings: HepG2 ISRE cis-reporter (Attagene), mRNA transcription readout; actives raise or lower the signal
# How it was run: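 Transfected HepG2 (multiple reporter transcription units, cis elements) dosed 24 h. RNA → oligo(dT) RT → PCR → 6-FAM primer extension → HpaI → CE. DMSO = negative control/baseline.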
# [13] = ATG_M_06_CIS: Attagene CIS-FACTORIAL HepG2 Assay for M06 Transcription Factor (Internal Marker) (AID 2282950); settings: HepG2 Attagene CIS-FACTORIAL M06 internal marker reporter; actives raise or lower the signal
# How it was run: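 Terse: HepG2, transient MRTU transfection (FuGene 6), 24 h dosing; total RNA, oligo(dT) RT, PCR, FAM label, HpaI cut, capillary electrophoresis; bidirectional fit vs DMSO baseline; background-control endpoint.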
# [14] = target: Hypoxia-inducible factor 1-alpha (Homo sapiens) (UniProt Q16665); assay: ATG_HIF1a_CIS: Attagene CIS-FACTORIAL HepG2 Assay for human Hypoxia Inducible Factor 1 (HIF1A) (AID 2282951); settings: HepG2 Attagene cis-factorial HIF1a reporter transcription; actives raise or lower the signal
# How it was run: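 Endogenous-TF cis reporter readout, human HepG2 cells, 24 h incubation; mRNA detected via RT-PCR and capillary electrophoresis fluorescence; DMSO-normalised bidirectional fitting.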
# [15] = target: Hepatocyte nuclear factor 6 (Homo sapiens) (UniProt Q9UBC0); assay: ATG_HNF6_CIS: Attagene CIS-FACTORIAL HepG2 Assay for human Hepatocyte Nuclear Factor 6 (HNF6) (AID 2282952); settings: HepG2 Attagene cis-factorial HNF6 reporter transcription; actives raise or lower the signal
# How it was run: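 Reporter mRNA induction or loss in HepG2 after 24 h exposure; transient cis-MRTU transfection; fragments quantified by capillary electrophoresis; bidirectional analysis, DMSO as negative control.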
# [16] = ATG_MRE_CIS: Attagene CIS-FACTORIAL HepG2 Assay for human Metal Responsive Element (MRE) (AID 2282954); settings: HepG2 MRE cis-reporter transcription, Attagene multiplex; actives raise or lower the signal
# How it was run: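 HepG2 cells transiently transfected with cis-element-driven reporter units; mRNA measured 24 h after dosing. Reporter transcripts quantified by RT-PCR, FAM labelling, HpaI digestion and capillary electrophoresis; bidirectional fit versus DMSO.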
# [17] = target: Bile acid receptor (Homo sapiens) (UniProt Q96RI1); assay: ATG_IR1_CIS: Attagene CIS-FACTORIAL HepG2 Assay for human Nuclear Receptor Subfamily 1 Group H Member 4 (NR1H4), IR1 submotif (AID 2282946); settings: IR1 reporter transcription, actives raise or lower the signal
# How it was run: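 HepG2 cells transiently transfected with multiple cis-promoter-driven reporter units to measure endogenous transcription factor activity; 24 h exposure. Reporter mRNA read by RT-PCR, FAM labelling, HpaI digestion and capillary electrophoresis. Bidirectional fit versus DMSO.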
# [18] = ATG_M_32_CIS: Attagene CIS-FACTORIAL HepG2 Assay for M32 Transcription Factor (Internal Marker) (AID 2282949); settings: HepG2 Attagene cis-factorial M32 reporter, mRNA; actives raise or lower the signal;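 further: background control marker of the multiplexed CIS panel rather than a real target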
# How it was run: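 HepG2 cells transiently transfected with multiplexed cis-regulated reporter units, dosed 24 h. Reporter mRNA quantified by RT-PCR, 6-FAM labelling, HpaI digestion and capillary electrophoresis; bidirectional fit vs DMSO.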
# [19] = target: Heat shock factor protein 1 (Homo sapiens) (UniProt Q00613); assay: ATG_HSE_CIS: Attagene CIS-FACTORIAL HepG2 Assay for human Heat Shock Transcription Factor 1 (HSE) (AID 2282953); settings: HepG2 HSE cis-reporter, Attagene RNA transcription; actives raise or lower the signal
# How it was run: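 Read-out: fluorescence of reporter-specific RT-PCR fragments separated by capillary electrophoresis. HepG2 carrying transfected cis-element reporter units; 24 h dosing; activity fitted in both directions relative to DMSO baseline.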
# [20] = ATG_GATA_CIS: Attagene CIS-FACTORIAL HepG2 Assay for human GATA Binding Protein (AID 2282944); settings: HepG2 GATA cis-element reporter, Attagene multiplex mRNA; actives raise or lower the signal
# How it was run: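 Read-out: fluorescent reporter mRNA fragments resolved by capillary electrophoresis after RT-PCR. Human liver HepG2 cells carried transiently transfected cis-regulated reporter constructs; chemicals incubated 24 h; gain or loss of signal fitted relative to DMSO.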
# Sequence of Hepatocyte nuclear factor 3-beta (Homo sapiens) (Q9Y261 whole entry, looked up, the tested form may be a part): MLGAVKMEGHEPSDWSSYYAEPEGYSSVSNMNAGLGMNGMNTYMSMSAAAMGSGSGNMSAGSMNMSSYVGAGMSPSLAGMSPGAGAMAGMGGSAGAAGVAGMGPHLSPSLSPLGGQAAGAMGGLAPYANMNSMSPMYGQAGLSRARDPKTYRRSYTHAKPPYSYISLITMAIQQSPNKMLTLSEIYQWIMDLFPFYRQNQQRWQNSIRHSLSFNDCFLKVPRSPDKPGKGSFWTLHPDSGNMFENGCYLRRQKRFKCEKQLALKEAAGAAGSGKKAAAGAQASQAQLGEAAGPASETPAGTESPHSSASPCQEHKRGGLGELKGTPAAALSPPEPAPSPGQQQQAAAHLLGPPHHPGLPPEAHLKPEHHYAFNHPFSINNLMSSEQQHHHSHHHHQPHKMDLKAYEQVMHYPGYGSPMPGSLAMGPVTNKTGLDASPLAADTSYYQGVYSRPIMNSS
# Sequence of Hypoxia-inducible factor 1-alpha (Homo sapiens) (Q16665 whole entry, looked up): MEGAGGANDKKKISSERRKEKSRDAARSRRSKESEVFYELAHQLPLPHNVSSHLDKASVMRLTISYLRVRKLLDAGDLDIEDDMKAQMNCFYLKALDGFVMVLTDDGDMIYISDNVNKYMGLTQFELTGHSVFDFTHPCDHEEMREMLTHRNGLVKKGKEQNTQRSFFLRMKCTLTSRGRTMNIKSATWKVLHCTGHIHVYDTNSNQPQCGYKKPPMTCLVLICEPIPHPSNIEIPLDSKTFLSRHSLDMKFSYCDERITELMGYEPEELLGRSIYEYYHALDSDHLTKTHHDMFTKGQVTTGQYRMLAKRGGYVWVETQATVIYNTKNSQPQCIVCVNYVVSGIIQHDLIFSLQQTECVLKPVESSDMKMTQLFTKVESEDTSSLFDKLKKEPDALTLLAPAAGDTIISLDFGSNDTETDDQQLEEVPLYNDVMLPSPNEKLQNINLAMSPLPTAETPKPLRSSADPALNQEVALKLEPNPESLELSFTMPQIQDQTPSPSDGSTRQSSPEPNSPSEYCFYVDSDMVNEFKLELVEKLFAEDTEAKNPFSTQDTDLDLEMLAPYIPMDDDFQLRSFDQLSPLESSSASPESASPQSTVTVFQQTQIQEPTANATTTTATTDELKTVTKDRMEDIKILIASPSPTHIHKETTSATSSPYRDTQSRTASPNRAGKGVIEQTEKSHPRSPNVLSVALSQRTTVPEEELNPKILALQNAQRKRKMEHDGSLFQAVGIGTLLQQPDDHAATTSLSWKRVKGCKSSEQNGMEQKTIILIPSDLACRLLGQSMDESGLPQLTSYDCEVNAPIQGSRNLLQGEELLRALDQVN
# Sequence of Heat shock factor protein 1 (Homo sapiens) (Q00613 whole entry, looked up, the tested form may be a part): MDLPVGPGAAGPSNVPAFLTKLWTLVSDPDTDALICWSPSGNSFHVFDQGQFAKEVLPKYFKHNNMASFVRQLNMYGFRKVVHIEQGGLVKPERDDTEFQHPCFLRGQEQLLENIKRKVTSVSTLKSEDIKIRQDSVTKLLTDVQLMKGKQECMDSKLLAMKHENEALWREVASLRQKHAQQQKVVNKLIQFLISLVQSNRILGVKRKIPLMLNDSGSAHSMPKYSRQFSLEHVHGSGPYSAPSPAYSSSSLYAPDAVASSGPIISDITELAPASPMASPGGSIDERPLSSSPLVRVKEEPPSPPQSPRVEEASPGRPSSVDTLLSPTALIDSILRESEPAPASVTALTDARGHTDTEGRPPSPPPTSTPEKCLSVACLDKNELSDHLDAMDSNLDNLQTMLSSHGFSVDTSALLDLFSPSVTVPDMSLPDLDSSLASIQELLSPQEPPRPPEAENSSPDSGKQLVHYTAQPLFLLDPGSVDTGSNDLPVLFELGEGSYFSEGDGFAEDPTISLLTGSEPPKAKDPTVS
# Sequence of Hepatocyte nuclear factor 6 (Homo sapiens) (Q9UBC0 whole entry, looked up, the tested form may be a part): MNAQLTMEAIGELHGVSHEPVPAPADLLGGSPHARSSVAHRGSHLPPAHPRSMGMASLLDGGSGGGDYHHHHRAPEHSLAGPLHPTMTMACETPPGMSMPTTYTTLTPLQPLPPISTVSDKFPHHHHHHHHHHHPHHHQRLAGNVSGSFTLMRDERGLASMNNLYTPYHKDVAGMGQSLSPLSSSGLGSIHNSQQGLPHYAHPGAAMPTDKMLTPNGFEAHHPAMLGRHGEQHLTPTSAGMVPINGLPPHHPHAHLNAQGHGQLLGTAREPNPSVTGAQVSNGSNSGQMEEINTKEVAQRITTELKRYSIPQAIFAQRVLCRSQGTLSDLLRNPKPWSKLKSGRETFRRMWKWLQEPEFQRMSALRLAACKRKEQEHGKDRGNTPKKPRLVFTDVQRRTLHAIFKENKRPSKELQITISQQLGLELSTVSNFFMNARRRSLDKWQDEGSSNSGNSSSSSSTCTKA
# Sequence of Transcription factor E2F1 (Homo sapiens) (Q01094 whole entry, looked up): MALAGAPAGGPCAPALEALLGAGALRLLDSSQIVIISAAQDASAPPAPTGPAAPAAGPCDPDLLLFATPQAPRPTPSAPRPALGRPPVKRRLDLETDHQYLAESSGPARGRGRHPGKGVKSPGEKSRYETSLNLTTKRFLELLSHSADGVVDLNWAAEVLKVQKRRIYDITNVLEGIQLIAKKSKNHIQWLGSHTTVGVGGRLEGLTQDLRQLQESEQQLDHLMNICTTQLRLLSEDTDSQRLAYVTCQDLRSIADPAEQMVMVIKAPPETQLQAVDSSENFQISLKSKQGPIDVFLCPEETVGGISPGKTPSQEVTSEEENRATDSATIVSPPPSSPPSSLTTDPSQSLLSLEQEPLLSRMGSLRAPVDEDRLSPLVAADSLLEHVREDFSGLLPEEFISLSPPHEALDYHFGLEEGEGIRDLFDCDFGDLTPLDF
# Sequence of Bile acid receptor (Homo sapiens) (Q96RI1 whole entry, looked up): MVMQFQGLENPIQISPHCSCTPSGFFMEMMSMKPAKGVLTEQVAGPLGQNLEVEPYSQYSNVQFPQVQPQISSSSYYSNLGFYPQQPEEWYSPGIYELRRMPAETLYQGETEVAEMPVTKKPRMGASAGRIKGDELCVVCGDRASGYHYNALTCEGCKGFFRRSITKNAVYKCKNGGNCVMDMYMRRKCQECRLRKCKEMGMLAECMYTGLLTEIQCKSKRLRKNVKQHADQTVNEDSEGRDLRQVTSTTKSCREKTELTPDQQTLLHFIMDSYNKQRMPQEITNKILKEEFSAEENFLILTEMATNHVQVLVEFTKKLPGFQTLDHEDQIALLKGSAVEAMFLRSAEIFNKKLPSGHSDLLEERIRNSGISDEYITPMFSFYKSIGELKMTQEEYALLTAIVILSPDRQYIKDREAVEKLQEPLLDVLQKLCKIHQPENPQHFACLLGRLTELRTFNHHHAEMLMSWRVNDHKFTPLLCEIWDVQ
compound,measurement,setting,value
O=S(=O)(O)CCCN1CCOCC1,outcome,[1],inactive
same,outcome,[2],inactive
same,outcome,[3],inactive
same,outcome,[4],inactive
same,outcome,[5],inactive
same,outcome,[6],inactive
same,outcome,[7],inactive
same,outcome,[8],inactive
same,outcome,[9],inactive
same,outcome,[10],inactive
same,outcome,[11],inactive
same,outcome,[12],inactive
same,outcome,[13],inactive
same,outcome,[14],inactive
same,outcome,[15],inactive
same,outcome,[16],inactive
COc1ccc2[nH]cc(CCNC(C)=O)c2c1,outcome,[1],inactive
same,outcome,[2],inactive
same,outcome,[3],inactive
same,outcome,[4],inactive
same,outcome,[5],inactive
same,outcome,[6],inactive
same,outcome,[7],inactive
same,outcome,[8],inactive
same,outcome,[9],inactive
same,outcome,[10],inactive
same,outcome,[17],inactive
same,outcome,[11],inactive
same,outcome,[12],inactive
same,outcome,[18],inactive
same,outcome,[13],inactive
same,outcome,[15],inactive
same,outcome,[19],inactive
same,outcome,[16],inactive
NC(=O)c1cnccn1,outcome,[1],inactive
same,outcome,[2],inactive
same,outcome,[3],inactive
same,outcome,[4],inactive
same,outcome,[5],inactive
same,outcome,[6],inactive
same,outcome,[7],inactive
same,outcome,[8],inactive
same,outcome,[9],inactive
same,outcome,[10],inactive
same,outcome,[11],inactive
same,outcome,[12],inactive
same,outcome,[18],inactive
same,outcome,[13],inactive
same,outcome,[15],inactive
same,outcome,[19],inactive
same,outcome,[16],inactive
ClCCOCCOCCCl,outcome,[1],inactive
same,outcome,[2],inactive
same,outcome,[3],inactive
same,outcome,[4],inactive
same,outcome,[5],inactive
same,outcome,[6],inactive
same,outcome,[7],inactive
same,outcome,[8],inactive
same,outcome,[9],inactive
same,outcome,[20],inactive
same,outcome,[10],inactive
same,outcome,[12],inactive
same,outcome,[13],inactive
same,outcome,[14],inactive
same,outcome,[15],inactive
same,outcome,[16],inactive
CC(=O)c1ccc(O)cc1,outcome,[1],inactive
same,outcome,[2],inactive
same,outcome,[3],inactive
same,outcome,[4],inactive
same,outcome,[5],inactive
same,AC50,[6],26.5 µM (active)
same,outcome,[7],inactive
same,outcome,[8],inactive
same,outcome,[9],inactive
same,outcome,[10],inactive
same,outcome,[11],inactive
same,outcome,[12],inactive
same,outcome,[18],inactive
same,outcome,[13],inactive
same,outcome,[14],inactive
same,outcome,[15],inactive
same,outcome,[19],inactive
same,outcome,[16],inactive
CC(C)(C)c1cc(CCC(=O)OCCSCCOC(=O)CCc2cc(C(C)(C)C)c(O)c(C(C)(C)C)c2)cc(C(C)(C)C)c1O,outcome,[1],inactive
same,outcome,[2],inactive
same,outcome,[3],inactive
same,outcome,[4],inactive
same,outcome,[5],inactive
same,outcome,[6],inactive
same,outcome,[7],inactive
same,outcome,[9],inactive
same,outcome,[20],inactive
same,outcome,[10],inactive
same,outcome,[11],inactive
same,outcome,[12],inactive
same,outcome,[18],inactive
same,outcome,[13],inactive
same,outcome,[14],inactive
same,outcome,[15],inactive
same,outcome,[19],inactive
same,outcome,[16],inactive
CC(O)CNCC(C)O (centres undefined),outcome,[1],inactive
same,outcome,[2],inactive
same,outcome,[3],inactive
same,outcome,[4],inactive
same,outcome,[5],inactive
same,outcome,[6],inactive
same,outcome,[7],inactive
same,outcome,[8],inactive
same,outcome,[9],inactive
same,outcome,[10],inactive
same,outcome,[12],inactive
same,outcome,[18],inactive
same,outcome,[15],inactive
same,outcome,[16],inactive
CC(=O)OC(C)(C)C,outcome,[1],inactive
same,outcome,[2],inactive
same,outcome,[3],inactive
same,outcome,[4],inactive
same,outcome,[5],inactive
same,outcome,[6],inactive
same,outcome,[7],inactive
same,outcome,[8],inactive
same,outcome,[9],inactive
same,outcome,[10],inactive
same,outcome,[12],inactive
same,outcome,[18],inactive
same,outcome,[13],inactive
same,outcome,[14],inactive
same,outcome,[15],inactive
same,outcome,[19],inactive
same,outcome,[16],inactive
